This note sets out measurements from PubChem BioAssay (NCATS).

The nature of test [1]: Quantitative High-Throughput drug screen in 47 multiple myeloma cell lines against the NCATS MIPE library collection: PE2_PLB cell viability assay (AID 1919869). Further: nearly all actives have a fitted effect of over 35% in size. Further: potency means the concentration at half of the fitted maximal effect. An outline of the steps: (§1)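 Cells were exposed to library compounds for 48 hours, after which ATP was measured by CellTiter-Glo. Signal was taken as median relative luminescence units.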
A short description of test [2]: Quantitative High-Throughput drug screen in 47 multiple myeloma cell lines against the NCATS MIPE library collection: PCM6_Riken cell viability assay (AID 1919870). Further: nearly all actives have a fitted effect of over 30% in size. Further: potency means the concentration at half of the fitted maximal effect. An outline of the steps: as §1
Test [3] is described as follows: Quantitative High-Throughput drug screen in 47 multiple myeloma cell lines against the NCATS MIPE library collection: RPMI8226_ATCC cell viability assay (AID 1919871). Further: nearly all actives have a fitted effect of over 30% in size. Further: potency means the concentration at half of the fitted maximal effect. Summed up: as §1
The nature of test [4]: Quantitative High-Throughput drug screen in 47 multiple myeloma cell lines against the NCATS MIPE library collection: KMS11_JCRBsus cell viability assay (AID 1919873). Further: nearly all actives have a fitted effect of over 50% in size. Further: potency means the concentration at half of the fitted maximal effect. An outline of the steps: as §1
A short description of test [5]: Quantitative High-Throughput drug screen in 47 multiple myeloma cell lines against the NCATS MIPE library collection: KMS28BM_JCRB cell viability assay (AID 1919874). Further: nearly all actives have a fitted effect of over 35% in size. Further: potency means the concentration at half of the fitted maximal effect. An outline of the steps:
as §1

Test [6] is described as follows: qHTS drug screen for cell cycle checkpoint inhibitors in PARPi-resistant BRCA-mutant ovarian cancer cell lines. (AID 1963452; calls by dose curve). The following applies: PEO1/OlaR viability, CellTiter-Glo luminescence, 96 h, stronger effect = lower value. Summed up: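 PEO1, PEO4 and PEO1/OlaR ovarian cancer cells, 600 per well, exposed 96 h at 37C to a dilution series. Viability read by CellTiter-Glo luminescence, normalized to DMSO and empty wells; activity summarized as Z-AUC.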

A short description of test [7]: Quantitative High-Throughput drug screen in 47 multiple myeloma cell lines against the NCATS MIPE library collection: OPM2_DSMZ cell viability assay (AID 1919872). Further: nearly all actives have a fitted effect of over 30% in size. Further: potency means the concentration at half of the fitted maximal effect. An outline of the steps:
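Myeloma cells (500 per well) were exposed to MIPE 4.0 compounds by pin transfer and incubated 48 hours at 37C, 5% CO2. Viability was read as ATP by CellTiter-Glo luminescence, normalised to DMSO (100%) and media-only (0%) wells.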

Test [8] in a line: qHTS for identification of novel therapeutic agents for treatment of microphthalmiaassociated transcription factor (MiT) renal cell carcinoma (RCC) (AID 1963991). The following applies: CellTiter-Glo, 48 h, stronger effect = lower value. Summed up:
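Three TFE3-fusion RCC lines (UOK109, UOK124, UOK145), 500 cells/well in complete medium, were treated with MIPE 4.0 compounds for 48 hours at 37 C. Viability was by CellTiter-Glo luminescence, normalized to DMSO (100%) and empty wells (0%); curves fitted over 11 concentrations.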
On the technique in general: qHTS replaces the single test concentration by a dilution series.

Setting [9] is: measured here: PEO1 parental Z-AUC.

Structures are written as SMILES. Results filed as inconclusive are left out. Activity calls are given as the source filed them. Unless noted, the call rests on the fitted dose curve; in most records, active means well fitted cell-killing curve with a large enough effect; inconclusive means small, poorly fitted or top-dose-only effect, or effect the other way; inactive means no such curve, though single readings can be large or run the other way.

On to `COc1ccc(OC)c(-c2nnc3ccc(-c4ccc(OC)c(O[C@@H]5CCOC5)c4)nn23)c1`, for which the Potency is 8.33 µM (active) in test [1]; 7.43 µM (active) in test [2]; 18.7 µM (active) in test [3]; 6.62 µM (active) in test [4]; 7.43 µM (active) in test [5]. Further, the results for the Z-AUC in test [6], in test [6] (setting [9]) and in test [6] (measured here: PEO4 Z-AUC) were -1.33 (inactive), -1.59 and -1.98, respectively.
For the molecule `COc1cc(C(C)C)c2c(c1)S(=O)(=O)N(COc1cc(=O)n3cccc(OCCN4CCCCC4)c3n1)C2=O`, the Potency in test [1] and in test [2] was 18.7 µM (active) in each case. The Potency result in test [3] and in test [7] was “inactive” throughout. Also, the results for the Z-AUC in test [6], in test [6] (setting [9]) and in test [6] (measured here: PEO4 Z-AUC) were 1.15 (inactive), 1.06 and 0.892, respectively.
For `C1Cc2[nH]nc(-c3nn[nH]n3)c2C1`, the Potency entry in test [1], in test [2], in test [3] and in test [7] was “inactive” throughout. For the same molecule, the z-score in test [8] (TFE3-RCC UOK109 viability, measured here: UOK109 Z-AUC) is -0.0239; in test [8] (TFE3-RCC viability, measured here: UOK124 Z-AUC) it was 0.708; in test [8] (TFE3-RCC viability, measured here: UOK145 Z-AUC) it was 0.169.
Turning to `Cc1cc(Nc2ncnc3ccc(-c4ccc(CNCCS(C)(=O)=O)o4)cc23)ccc1Oc1ccn2ncnc2c1`, the Potency was 3.32 µM (active) in test [1]; 16.6 µM (active) in test [2]; 26.4 µM (active) in test [3]; 5.9 µM (active) in test [4]; 16.6 µM (active) in test [5]. The values for the Z-AUC in test [6], in test [6] (setting [9]) and in test [6] (measured here: PEO4 Z-AUC) were 0.841 (inactive), 0.912 and 0.782, respectively.
Turning to `O=C(CCCCCCC(=O)Nc1ccc([C@H]2O[C@@H](CSc3nc(-c4ccccc4)c(-c4ccccc4)o3)C[C@@H](c3ccc(CO)cc3)O2)cc1)NO`, the Potency in test [1] is 14.8 µM (active); in test [2] it was 13.2 µM (active); in test [3] it was 18.7 µM (active); in test [4], 11.8 µM (active); in test [5], 13.2 µM (active). The Z-AUC in test [6] was 0.612 (inactive); in test [6] (setting [9]) it was 1.26; in test [6] (measured here: PEO4 Z-AUC), 0.641.
Regarding `Cc1cc(Nc2cc(CN3CCOCC3)c3nc(C)c(Cc4ccc(Cl)cc4F)n3n2)n[nH]1`, the Potency is 5.26 µM (active) in test [1]; 16.6 µM (active) in test [2]; 2.35 µM (active) in test [3]; 1.18 µM (active) in test [4]; 14.8 µM (active) in test [5]. Further, the figures for the Z-AUC in test [6], in test [6] (setting [9]) and in test [6] (measured here: PEO4 Z-AUC) were -0.469 (inactive), -0.486 and -1.95, respectively.
For the molecule `Cc1ccc(CN2CCNCC2)cc1NC(=O)CNc1ccc(F)c(F)c1`, the Potency result in test [1], in test [2], in test [3] and in test [7] was “inactive” each time. Further, the Z-AUC in test [6] is -0.297 (inactive); in test [6] (setting [9]) it was -0.179; in test [6] (measured here: PEO4 Z-AUC) it was -0.154.
For the molecule `CC(C)CC(=O)Nc1n[nH]c2c1CN(C(=O)C1CCN(C)CC1)C2(C)C`, the Potency in test [1] is 2.09 µM (active); in test [2] it was 0.743 µM (active); in test [3] it was 4.18 µM (active); in test [4], 1.48 µM (active); in test [5], 2.35 µM (active). Moreover, the Z-AUC was -0.913 (inactive) in test [6], -0.186 in test [6] (setting [9]) and -0.504 in test [6] (measured here: PEO4 Z-AUC).
With `C[C@]1(CO)CN(c2cc(C(=O)Nc3ccc4c(c3)-c3c(c(C(N)=O)nn3-c3ccc(F)cc3)CC4)c(Cl)cn2)C[C@@]1(C)CO`, the Potency in test [1] is 11.8 µM (active); in test [2] it was 16.6 µM (active); in test [3], 2.96 µM (active); in test [4], 3.72 µM (active).
As to `CC(C)=CCCC(C)=CCCC(C)=CCSc1ccccc1C(=O)O`, the Potency in test [1] was 2.35 µM (active); in test [2], 6.62 µM (active); in test [3], 0.418 µM (active); in test [4], 0.209 µM (active); in test [5] it was 5.9 µM (active).
In the case of `COc1cc2c(Oc3ccc(-c4cnc(Nc5ccc(F)cc5)n(C)c4=O)cc3F)ccnc2cc1OCCCN1CCOCC1`, the Potency in test [1] is 14.8 µM (active); in test [2], 7.43 µM (active); in test [3] it was 5.9 µM (active); in test [4] it was 0.935 µM (active); in test [5] it was 4.18 µM (active). For the same molecule, the Z-AUC in test [6] was -1.38 (inactive); in test [6] (setting [9]), -0.565; in test [6] (measured here: PEO4 Z-AUC) it was -0.285.
For `Cc1cc(Nc2cc(N3CCN(C)CC3)nc(Sc3ccc(NC(=O)C4CC4)cc3)n2)n[nH]1`, the Potency in test [1] was 14.8 µM (active); in test [2], 23.5 µM (active); in test [3], 13.2 µM (active); in test [4], 2.35 µM (active); in test [5], 6.62 µM (active). Also, the figures for the Z-AUC in test [6], in test [6] (setting [9]) and in test [6] (measured here: PEO4 Z-AUC) were 0.654 (inactive), -0.131 and -0.437, respectively.
For the molecule `CC=C1NC(=O)[C@H]2CSSCCC=C[C@H](CC(=O)N[C@H](C(C)C)C(=O)N2)OC(=O)[C@H](C(C)C)NC1=O`, the Potency was 0.059 µM (active) in test [1], 0.001 µM (active) in test [2], 0.0264 µM (active) in test [3] and 0.0187 µM (active) in test [4].
Consider `CN1CCN(c2ccc3nc(-c4c(N)c5c(F)cccc5[nH]c4=O)[nH]c3c2)CC1`, for which the Potency is 5.26 µM (active) in test [1]; 2.64 µM (active) in test [2]; 29.6 µM (active) in test [3]; 10.5 µM (active) in test [4]; 14.8 µM (active) in test [5].
For `CN(C)CC=CC(=O)Nc1cc2c(Nc3ccc(F)c(Cl)c3)ncnc2cc1O[C@H]1CCOC1`, the Potency in test [1] is 2.96 µM (active); in test [2], 1.18 µM (active); in test [3], 16.6 µM (active); in test [4], 6.62 µM (active).
On to `COc1cc(C)c(Sc2cnc(NC(=O)c3ccc(CNC(C)C(C)C)cc3)s2)cc1C(=O)N1CCN(C(C)=O)CC1` (stereo unspecified), for which the Potency was 13.2 µM (active) in test [1]; 23.5 µM (active) in test [2]; 14.8 µM (active) in test [3]; 8.33 µM (active) in test [4]; 13.2 µM (active) in test [5]. Also, the Z-AUC in test [6] is -0.385 (inactive); in test [6] (setting [9]) it was -0.662; in test [6] (measured here: PEO4 Z-AUC), -0.689.
For the molecule `CNC(=O)c1c(F)cccc1Nc1nc(Nc2cc3c(cc2OC)CCN3C(=O)CN(C)C)nc2[nH]ccc12`, the Potency in test [1] was 2.64 µM (active); in test [2], 9.35 µM (active); in test [3], 2.35 µM (active); in test [4] it was 0.0662 µM (active); in test [5] it was 0.118 µM (active). For the same molecule, the Z-AUC in test [6] is -0.375 (inactive); in test [6] (setting [9]), -0.266; in test [6] (measured here: PEO4 Z-AUC), -0.708.
Regarding `CC(=O)SC[C@@H](C)C(=O)N1CCC[C@H]1C(=O)N[C@@H](Cc1ccccc1)C(=O)O`, the Potency result in test [1], in test [2], in test [3], in test [4] and in test [5] was “inactive” each time. Further, the figures for the Z-AUC in test [6], in test [6] (setting [9]) and in test [6] (measured here: PEO4 Z-AUC) were 0.0192 (inactive), -0.242 and -0.303, respectively.
`Fc1cc(-c2cccc3ncc(-c4cnn(C5CCNCC5)c4)nc23)cc(F)c1CN1CCOCC1`: the Potency is 8.33 µM (active) in test [1]; 7.43 µM (active) in test [2]; 20.9 µM (active) in test [3]; 9.35 µM (active) in test [4]; 26.4 µM (active) in test [5].
`CC(C)Nc1cc(C(F)(F)F)cc2nc(NC(=O)c3cccnc3)nn12`: the Potency result in test [1], in test [2], in test [3], in test [4] and in test [5] was “inactive” throughout. In addition, the Z-AUC in test [6] was 0.923 (inactive); in test [6] (setting [9]), 0.905; in test [6] (measured here: PEO4 Z-AUC), 1.12.
Consider `Cc1cn2c(-c3cn[nH]c3)cnc2c(Nc2ccc(C(=O)N3CCNCC3)cc2F)n1`, for which the Potency is 20.9 µM (active) in test [1]; 18.7 µM (active) in test [2]; 23.5 µM (active) in test [7]; 8.33 µM (active) in test [4]; 8.33 µM (active) in test [5].
